# Measurements: the supplement of paper PMC6411743
# ± gives the standard deviation of the averaged measurements. The full data set covers some 6,200 targets. This sample favours those with the largest changes.
# Compound: Nc1ncnc2c1ncn2[C@@H]1O[C@H](COP(=O)(O)OP(=O)(O)NP(=O)(O)O)[C@@H](O)[C@H]1O [adenylyl imidodiphosphate]
# Experiment: NP40-soluble protein abundance relative to vehicle (solubility fold change) (ratio); higher = more soluble protein in presence of AMP-PNP
# Method in brief: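 Values are fold changes against the detergent-processed vehicle, based on vsn-normalised intensities. Jurkat crude lysate was treated at eight concentrations from 0.1 to 10 mM (10 min at room temperature, then 3 min at 37 °C), solubilised with 0.8% NP40 and benzonase, ultracentrifuged and analysed by TMT-labelled LC-MS/MS over three independent experiments.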
# Sequence of UniProt P48444 (P48444 whole entry, one chain of several): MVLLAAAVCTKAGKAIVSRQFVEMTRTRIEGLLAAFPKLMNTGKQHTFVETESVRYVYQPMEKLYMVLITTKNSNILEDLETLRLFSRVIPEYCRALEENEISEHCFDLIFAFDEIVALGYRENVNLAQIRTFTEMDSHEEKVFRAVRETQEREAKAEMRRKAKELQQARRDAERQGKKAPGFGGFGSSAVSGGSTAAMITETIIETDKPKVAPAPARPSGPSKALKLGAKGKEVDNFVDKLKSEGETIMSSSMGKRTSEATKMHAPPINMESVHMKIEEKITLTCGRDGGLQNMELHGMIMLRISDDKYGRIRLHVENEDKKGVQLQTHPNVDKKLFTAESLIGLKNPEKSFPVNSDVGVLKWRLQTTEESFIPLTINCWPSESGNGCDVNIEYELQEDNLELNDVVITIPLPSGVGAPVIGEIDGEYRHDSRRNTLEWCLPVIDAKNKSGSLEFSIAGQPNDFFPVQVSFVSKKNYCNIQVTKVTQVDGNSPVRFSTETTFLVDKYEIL
# Sequence of UniProt O14734 (O14734 whole entry, one chain of several): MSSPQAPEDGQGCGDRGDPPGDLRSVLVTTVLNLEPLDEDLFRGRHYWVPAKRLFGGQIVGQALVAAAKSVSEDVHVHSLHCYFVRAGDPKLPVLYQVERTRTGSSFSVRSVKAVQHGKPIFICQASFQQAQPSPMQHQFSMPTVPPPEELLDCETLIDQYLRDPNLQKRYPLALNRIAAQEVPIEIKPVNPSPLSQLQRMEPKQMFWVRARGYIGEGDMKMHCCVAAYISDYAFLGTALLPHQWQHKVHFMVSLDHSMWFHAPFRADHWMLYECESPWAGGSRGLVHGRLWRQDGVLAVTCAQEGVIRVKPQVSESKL
# Sequence of UniProt Q9H6E5 (Q9H6E5 whole entry, one chain of several): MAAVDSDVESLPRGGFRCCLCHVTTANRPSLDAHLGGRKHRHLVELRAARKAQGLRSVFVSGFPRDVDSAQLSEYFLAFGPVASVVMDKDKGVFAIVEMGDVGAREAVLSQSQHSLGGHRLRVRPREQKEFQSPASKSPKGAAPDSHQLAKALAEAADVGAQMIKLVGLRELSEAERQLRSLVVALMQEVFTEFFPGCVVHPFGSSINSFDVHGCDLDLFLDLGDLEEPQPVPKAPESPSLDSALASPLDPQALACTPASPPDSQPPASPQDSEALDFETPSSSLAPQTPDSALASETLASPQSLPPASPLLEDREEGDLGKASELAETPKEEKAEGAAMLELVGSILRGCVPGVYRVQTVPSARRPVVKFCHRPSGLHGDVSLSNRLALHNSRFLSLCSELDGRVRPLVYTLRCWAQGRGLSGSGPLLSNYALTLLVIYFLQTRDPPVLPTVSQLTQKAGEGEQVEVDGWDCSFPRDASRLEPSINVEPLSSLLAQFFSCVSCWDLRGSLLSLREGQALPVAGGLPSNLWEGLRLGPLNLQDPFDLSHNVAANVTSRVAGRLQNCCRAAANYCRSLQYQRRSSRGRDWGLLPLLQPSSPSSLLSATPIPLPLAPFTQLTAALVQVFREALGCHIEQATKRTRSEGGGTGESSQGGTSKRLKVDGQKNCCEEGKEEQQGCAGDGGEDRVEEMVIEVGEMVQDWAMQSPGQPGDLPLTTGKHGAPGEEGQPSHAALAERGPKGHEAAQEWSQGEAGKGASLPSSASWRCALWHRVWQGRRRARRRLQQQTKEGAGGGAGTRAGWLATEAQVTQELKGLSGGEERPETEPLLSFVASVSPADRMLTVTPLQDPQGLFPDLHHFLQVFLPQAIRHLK
# Sequence of UniProt Q96K37 (Q96K37 whole entry, one chain of several): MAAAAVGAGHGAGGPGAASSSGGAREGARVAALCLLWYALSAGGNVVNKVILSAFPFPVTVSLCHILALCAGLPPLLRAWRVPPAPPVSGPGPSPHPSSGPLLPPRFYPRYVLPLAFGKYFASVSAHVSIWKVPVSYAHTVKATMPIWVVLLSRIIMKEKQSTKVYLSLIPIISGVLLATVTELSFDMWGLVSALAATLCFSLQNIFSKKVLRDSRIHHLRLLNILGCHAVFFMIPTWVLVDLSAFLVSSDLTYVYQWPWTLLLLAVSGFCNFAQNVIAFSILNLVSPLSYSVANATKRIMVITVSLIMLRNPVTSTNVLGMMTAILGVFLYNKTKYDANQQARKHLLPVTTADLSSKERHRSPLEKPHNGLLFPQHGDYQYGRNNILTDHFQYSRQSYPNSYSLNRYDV
# Sequence of UniProt Q8NI36 (Q8NI36 whole entry, one chain of several): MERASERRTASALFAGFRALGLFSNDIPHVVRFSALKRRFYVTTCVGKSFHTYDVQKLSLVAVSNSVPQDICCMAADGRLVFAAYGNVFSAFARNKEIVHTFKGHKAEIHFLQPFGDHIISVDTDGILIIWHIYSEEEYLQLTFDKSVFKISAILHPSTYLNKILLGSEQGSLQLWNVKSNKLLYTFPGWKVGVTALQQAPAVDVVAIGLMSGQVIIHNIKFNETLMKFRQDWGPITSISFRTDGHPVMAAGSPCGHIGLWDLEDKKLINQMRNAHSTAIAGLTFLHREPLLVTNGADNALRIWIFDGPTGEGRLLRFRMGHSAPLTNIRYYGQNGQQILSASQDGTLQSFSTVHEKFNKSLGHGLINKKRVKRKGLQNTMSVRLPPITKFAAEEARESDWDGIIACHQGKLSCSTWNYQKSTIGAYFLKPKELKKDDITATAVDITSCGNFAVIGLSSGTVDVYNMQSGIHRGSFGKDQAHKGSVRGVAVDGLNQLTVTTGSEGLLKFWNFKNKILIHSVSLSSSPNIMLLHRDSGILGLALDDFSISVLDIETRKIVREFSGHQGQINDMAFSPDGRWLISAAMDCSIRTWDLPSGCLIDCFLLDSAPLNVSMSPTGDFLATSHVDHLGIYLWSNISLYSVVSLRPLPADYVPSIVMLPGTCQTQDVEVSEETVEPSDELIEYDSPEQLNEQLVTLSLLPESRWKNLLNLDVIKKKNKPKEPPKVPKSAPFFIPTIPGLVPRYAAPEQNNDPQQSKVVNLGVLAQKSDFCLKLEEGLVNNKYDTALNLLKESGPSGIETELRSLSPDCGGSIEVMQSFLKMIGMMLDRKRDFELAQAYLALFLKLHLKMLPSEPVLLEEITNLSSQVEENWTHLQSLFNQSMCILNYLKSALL
# Sequence of UniProt O75879 (O75879 whole entry, one chain of several): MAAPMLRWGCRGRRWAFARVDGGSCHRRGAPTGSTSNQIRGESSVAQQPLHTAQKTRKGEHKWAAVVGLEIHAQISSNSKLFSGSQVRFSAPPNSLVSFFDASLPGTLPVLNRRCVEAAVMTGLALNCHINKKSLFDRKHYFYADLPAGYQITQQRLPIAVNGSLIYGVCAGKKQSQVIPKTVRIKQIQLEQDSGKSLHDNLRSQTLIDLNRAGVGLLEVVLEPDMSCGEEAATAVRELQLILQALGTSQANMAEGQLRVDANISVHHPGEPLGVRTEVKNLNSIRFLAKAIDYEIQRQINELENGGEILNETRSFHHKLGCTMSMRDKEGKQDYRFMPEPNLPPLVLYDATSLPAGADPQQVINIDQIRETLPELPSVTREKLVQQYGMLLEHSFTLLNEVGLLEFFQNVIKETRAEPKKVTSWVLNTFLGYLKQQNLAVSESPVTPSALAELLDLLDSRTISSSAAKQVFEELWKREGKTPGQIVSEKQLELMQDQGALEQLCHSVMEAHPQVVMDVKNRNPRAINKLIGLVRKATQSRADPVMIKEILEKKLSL
# Sequence of UniProt O43169 (O43169 whole entry, one chain of several): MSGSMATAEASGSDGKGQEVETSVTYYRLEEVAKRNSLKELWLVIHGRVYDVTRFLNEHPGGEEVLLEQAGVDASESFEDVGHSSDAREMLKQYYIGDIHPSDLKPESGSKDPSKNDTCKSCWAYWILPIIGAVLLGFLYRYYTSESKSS
# Sequence of UniProt O75063 (O75063 whole entry): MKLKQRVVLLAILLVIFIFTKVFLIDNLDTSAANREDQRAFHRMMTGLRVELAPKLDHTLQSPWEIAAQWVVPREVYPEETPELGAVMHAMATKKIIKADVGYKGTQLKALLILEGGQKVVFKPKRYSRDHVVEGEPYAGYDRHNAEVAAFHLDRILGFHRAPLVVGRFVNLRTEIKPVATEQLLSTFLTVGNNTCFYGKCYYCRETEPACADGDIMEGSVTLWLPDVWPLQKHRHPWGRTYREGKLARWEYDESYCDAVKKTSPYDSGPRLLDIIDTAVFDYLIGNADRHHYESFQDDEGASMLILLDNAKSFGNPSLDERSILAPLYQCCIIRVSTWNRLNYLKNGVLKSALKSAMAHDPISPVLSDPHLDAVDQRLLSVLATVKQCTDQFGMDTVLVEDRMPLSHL
# Sequence of UniProt P09496 (P09496 whole entry, one chain of several): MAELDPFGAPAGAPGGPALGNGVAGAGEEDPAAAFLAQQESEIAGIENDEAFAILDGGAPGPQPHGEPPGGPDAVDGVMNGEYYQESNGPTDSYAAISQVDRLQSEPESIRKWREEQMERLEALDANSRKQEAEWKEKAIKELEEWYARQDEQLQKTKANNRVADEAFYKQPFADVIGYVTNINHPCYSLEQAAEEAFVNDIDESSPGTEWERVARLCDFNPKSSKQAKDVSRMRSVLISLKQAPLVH
# Sequence of UniProt Q96C57 (Q96C57 whole entry, one chain of several): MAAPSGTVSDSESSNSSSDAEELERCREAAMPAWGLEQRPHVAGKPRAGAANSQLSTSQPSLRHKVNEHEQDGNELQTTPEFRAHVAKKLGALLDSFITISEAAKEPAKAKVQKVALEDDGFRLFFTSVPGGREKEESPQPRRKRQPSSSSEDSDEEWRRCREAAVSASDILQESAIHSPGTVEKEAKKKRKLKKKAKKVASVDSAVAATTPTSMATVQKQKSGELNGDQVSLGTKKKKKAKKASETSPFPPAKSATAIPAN
# Sequence of UniProt O95772 (O95772 whole entry, one chain of several): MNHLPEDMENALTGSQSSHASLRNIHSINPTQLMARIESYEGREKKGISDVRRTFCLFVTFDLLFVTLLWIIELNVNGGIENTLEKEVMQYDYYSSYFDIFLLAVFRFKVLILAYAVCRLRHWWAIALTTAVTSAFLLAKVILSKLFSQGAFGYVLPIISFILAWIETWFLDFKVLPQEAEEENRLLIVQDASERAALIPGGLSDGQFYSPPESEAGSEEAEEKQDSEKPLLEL
Target,NP40-soluble protein abundance (concentration: 1mM),NP40-soluble protein abundance (concentration: 2mM),NP40-soluble protein abundance (concentration: 4mM),NP40-soluble protein abundance (concentration: 6mM),NP40-soluble protein abundance (concentration: 8mM),NP40-soluble protein abundance (concentration: 10mM)
E9PDF6|O43795|O43795-2 (UniProt O43795),2.06 ± 0.29,2.04 ± 0.2,2.31 ± 0.29,2.37 ± 0.28,2.45 ± 0.32,2.39 ± 0.27
K7EIU8|Q13485 (UniProt Q13485),0.986 ± 0.065,0.936 ± 0.062,0.99 ± 0.091,1.04 ± 0.084,1.08 ± 0.08,1.03 ± 0.093
FAM20B (UniProt O75063),0.973 ± 0.02,0.993 ± 0.022,0.978 ± 0.024,0.99 ± 0.024,0.963 ± 0.016,1 ± 0.042
J3KNN5|Q9UJV9 (UniProt Q9UJV9),1.11 ± 0.029,1.1 ± 0.043,1.13 ± 0.073,1.12 ± 0.035,1.15 ± 0.053,1.22 ± 0.065
A0A0A0MSY9|Q92800|Q92800-2|Q92800-3|Q92800-4|Q92800-5 (UniProt Q92800),0.978 ± 0.017,0.97 ± 0.022,0.9794 ± 0.0047,0.994 ± 0.016,0.999 ± 0.019,1.001 ± 0.0058
C9JKL2|O95772|O95772-2|C9J3F5|C9JJ39|C9JPX5 (UniProt O95772),1.02 ± 0.019,1.04 ± 0.036,1.01 ± 0.016,0.989 ± 0.028,0.989 ± 0.019,1 ± 0.034
J3KNF8|O43169 (UniProt O43169),1.15 ± 0.069,1.34 ± 0.33,1.1 ± 0.049,1.08 ± 0.047,1.03 ± 0.08,1.05 ± 0.054
G3XAG1|Q96ME7|Q96ME7-3 (UniProt Q96ME7),1.04 ± 0.064,1.03 ± 0.1,1.17 ± 0.086,1.39 ± 0.083,1.52 ± 0.039,1.64 ± 0.1
ZC3H11A (UniProt O75152),0.86 ± 0.11,0.883 ± 0.1,0.853 ± 0.13,0.936 ± 0.094,0.933 ± 0.098,1.03 ± 0.098
F8WF69|P09496-2 (UniProt P09496),0.9494 ± 0.001,0.919 ± 0.057,0.873 ± 0.05,0.833 ± 0.033,0.806 ± 0.014,0.813 ± 0.018
H7C1I0|Q96K37|Q96K37-2 (UniProt Q96K37),1.02 ± 0.041,1.03 ± 0.017,1.02 ± 0.022,1.02 ± 0.039,1.05 ± 0.054,1.07 ± 0.056
UniProt O75037|O75037-2,1.03 ± 0.042,1.06 ± 0.018,1.04 ± 0.05,1.01 ± 0.04,1 ± 0.032,1.04 ± 0.052
M0QXA7|O95785-3 (UniProt O95785),1.02 ± 0.031,1.04 ± 0.029,1.06 ± 0.013,1.04 ± 0.034,1.02 ± 0.023,1.07 ± 0.032
E9PGC5|Q15262-2|Q15262-3|Q15262-4|Q5TG12|Q15262 (UniProt Q15262),1.02 ± 0.011,1.04 ± 0.053,1.02 ± 0.028,1.01 ± 0.015,0.997 ± 0.011,1.01 ± 0.019
MYO1G (UniProt B0I1T2),1.14 ± 0.074,1.12 ± 0.11,1.27 ± 0.22,1.34 ± 0.3,1.44 ± 0.43,1.47 ± 0.46
A0A0A0MQS0|A8MW92|F8W9L8|A8MW92-4 (UniProt A8MW92),0.995 ± 0.044,1.11 ± 0.088,1.1 ± 0.041,1.15 ± 0.036,1.17 ± 0.081,1.26 ± 0.019
H7C5A7|O14734 (UniProt O14734),0.962 ± 0.017,0.932 ± 0.036,0.956 ± 0.013,0.984 ± 0.061,0.97 ± 0.015,0.961 ± 0.02
A0A0B4J2E5|Q15269 (UniProt Q15269),1.05 ± 0.019,1.04 ± 0.098,1.23 ± 0.043,1.38 ± 0.036,1.56 ± 0.074,1.52 ± 0.095
F8WCF9|G5E9E8|Q8N465|Q8N465-2|Q8N465-3 (UniProt Q8N465),0.983 ± 0.03,1.01 ± 0.012,0.992 ± 0.01,1.04 ± 0.035,1.02 ± 0.032,1.03 ± 0.02
F5H7W8|Q96C57 (UniProt Q96C57),1.17 ± 0.015,1.26 ± 0.088,1.25 ± 0.058,1.29 ± 0.047,1.34 ± 0.062,1.37 ± 0.12
F5H0R1|Q9H6E5 (UniProt Q9H6E5),0.994 ± 0.023,1.01 ± 0.039,1.02 ± 0.016,0.973 ± 0.032,0.983 ± 0.024,0.978 ± 0.025
H0YHA7|J3QQ67|Q07020|Q07020-2 (UniProt Q07020),1.02 ± 0.038,0.9774 ± 0.0023,1.01 ± 0.086,0.9115 ± 0.0037,0.766 ± 0.042,1.04 ± 0.082
UniProt A2RU67,0.9918 ± 0.004,1.03 ± 0.031,1.02 ± 0.021,1 ± 0.019,1 ± 0.017,1.03 ± 0.016
H7BYF2|Q5JRG1|Q9BVL2|Q9BVL2-2|Q9BVL2-3 (UniProt Q9BVL2),1.031 ± 0.0089,1.1 ± 0.095,1.04 ± 0.053,1.03 ± 0.033,1.04 ± 0.026,1.11 ± 0.06
A0A0G2JNU3|A6H8Y1|A6H8Y1-6|A6H8Y1-7 (UniProt A6H8Y1),1.05 ± 0.041,1.087 ± 0.0063,1.12 ± 0.056,1.17 ± 0.067,1.12 ± 0.07,1.22 ± 0.046
E5RFJ1|Q96MF7 (UniProt Q96MF7),1.01 ± 0.028,1.03 ± 0.06,1.02 ± 0.035,0.957 ± 0.033,0.989 ± 0.022,0.9706 ± 0.0092
A0A0A0MTB8|Q8NI36 (UniProt Q8NI36),1.1 ± 0.06,1.15 ± 0.11,1.37 ± 0.12,1.55 ± 0.11,1.73 ± 0.16,1.78 ± 0.086
A0A0A6YYC8|I3L1I5 (UniProt I3L1I5),1.01 ± 0.027,1.02 ± 0.04,1.02 ± 0.012,1.01 ± 0.023,1 ± 0.02,1.009 ± 0.0072
B0YIW6|P48444 (UniProt P48444),0.98 ± 0.015,0.931 ± 0.045,0.949 ± 0.01,0.9391 ± 0.0089,0.9554 ± 0.0037,0.921 ± 0.017
D6REA0|O75879 (UniProt O75879),0.962 ± 0.026,0.9665 ± 0.0091,0.968 ± 0.036,1.03 ± 0.028,0.986 ± 0.038,1.003 ± 0.0032
